From PubChem BioAssay (NCATS)
Inconclusive results are not listed. Entries that show only a call come without a potency. Unmarked numbers belong to inactive results. Activity calls are given as the source filed them. Unless noted, calls come from the whole dose curve; as a rule, active = well fitted curve in the direction sought with a large enough effect; inconclusive = small, poorly fitted or top-dose-only effect, or another doubt; inactive = no such curve, though single readings can be large; an effect the other way counts as inactive or inconclusive.

Legend:
[1] = Primary qHTS for inhibitors of La Crosse Virus (LACV) - induced cell death in SH-SY5Y cells (AID 1508616);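 note: top concentration of the series differs between compounds; higher means more rescue of cells from virus-induced death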
Outline: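 Readout was luminescence from ATPLite 1step added after a 6-day LACV infection (0.01 MOI) of SH-SY5Y cells that had received pin-transferred compound 24 hr after seeding.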

[2] = target: Calcium and integrin-binding protein 1 (Homo sapiens) (UniProt Q99828); assay: Primary qHTS for Identification of Calcium Integrin Binding Protein 1 (CIB1) Competitor (AID 1508620);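 note: GST tagged CIB1 binding a fluorescein labelled alphaIIb integrin peptide tracer; top concentration of the series differs between compounds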
Outline: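 Fluorescence polarization competition: CIB1-GST (1 uM final) preincubated with compound 15 min at room temperature, then FITC-labeled alphaIIb peptide (100 nM final) added for another 15 min. Polarization read at Ex 480/Em 540.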

[3] = Cell Viability qHTS for small molecule stabilizers of the endoplasmic reticulum resident proteome (AID 1508629); conditions: cell viability counter-screen, 100 nM thapsigargin for final 4 h;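 note: human SH-SY5Y neuroblastoma cells carrying the GLuc-SERCaMP reporter; compound exposure about 46 h in total before the viability read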
[4] = target: Cytochrome P450 2D6 (Homo sapiens) (UniProt P10635); assay: Cytochrome P450 family 2 subfamily D member 6 (CYP2D6) small molecule antagonists: luciferase biochemical (cell-free) qHTS assay (AID 1645840; active = well fitted curve in the direction sought with a large enough effect in the repeat runs; an effect the other way counts as inactive or inconclusive; note: nearly all actives have a fitted effect of over 55% in size; note: potency is the fitted concentration of half-maximal effect)
Outline: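 P450-Glo luminescent screen: recombinant CYP2D6 enzyme–proluciferin substrate mix preincubated with compound 10 min at room temperature, then NADPH regeneration added for 1 h at room temperature. Detection reagent added for 20 min; luciferin light read as relative luminescence units.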

[5] = target: Cytochrome P450 2C9 (Homo sapiens) (UniProt P11712); assay: Cytochrome P450 family 2 subfamily C member 9 (CYP2C9) small molecule antagonists: luciferase biochemical (cell-free) qHTS assay (AID 1645842; active = well fitted curve in the direction sought with a large enough effect in the repeat runs; an effect the other way counts as inactive or inconclusive; note: nearly all actives have a fitted effect of over 55% in size; note: potency is the fitted concentration of half-maximal effect)
Outline: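 Luminescence, after 20 min with luciferin detection reagent, reflected CYP2C9 turnover during a 1 h NADPH-driven reaction at 37C. Enzyme-substrate mix contained 0.4% bovine serum albumin and was preincubated with compound 10 min at room temperature.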

[6] = Primary qHTS for inhibitors of nuclear receptor binding SET domain protein 2 (NSD2) in an isogenic RCH-ACV NSD2 p.E1099K mutant (9B) (AID 1645876); note: nearly all actives have a fitted effect of over 70% in size; note: potency is the fitted concentration of half-maximal effect
[7] = Primary qHTS for inhibitors of nuclear receptor binding SET domain protein 2 (NSD2) in an RCH-ACV wild type WT cells (2C) (AID 1645877); note: nearly all actives have a fitted effect of over 70% in size; note: potency is the fitted concentration of half-maximal effect
[8] = Primary qHTS for small molecule stabilizers of the endoplasmic reticulum resident proteome: Secreted ER Calcium Modulated Protein (SERCaMP) assay (AID 1508630)
Outline: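 GLuc-SERCaMP-expressing SH-SY5Y cells, pretreated 16 h with compound, are challenged with thapsigargin to empty ER calcium stores; after 4 h, coelenterazine is added directly to the medium and luminescence is imaged.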

[9] = A High-Content qHTS Against Drug Library for the Identification of Small Molecules that Inhibit DYT1 Early Onset Primary Dystonia-Associated Cell Pathology (AID 1645839; calls by dose curve; note: potency is the fitted concentration of half-maximal effect)
Outline: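 Readout: %pathology, the punctate EGFP-TorsinA distribution from imaging, as the primary channel and cell count as the toxicity counterscreen. HEK293 Flp-In cells expressing delE TorsinA were induced with tetracycline and treated with compound for 48 h.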

[10] = target: Cytochrome P450 3A4 (Homo sapiens) (UniProt P08684); assay: Cytochrome P450 family 3 subfamily A member 4 (CYP3A4) small molecule antagonists: luciferase qHTS assay (AID 1645841; active = well fitted curve in the direction sought with a large enough effect in the repeat runs; an effect the other way counts as inactive or inconclusive; note: nearly all actives have a fitted effect of over 45% in size)
Outline: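 P450-Glo CYP3A4 enzyme with proluciferin substrate was preincubated with DMSO-dissolved compounds for 10 min at room temperature. NADPH regeneration solution started a 1 h reaction. Detection reagent stopped it, and luminescence was read after 20 min.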

[11] = Counterscreen qHTS for small molecule stabilizers of the endoplasmic reticulum resident proteome: GLuc-NoTag assay (AID 1508627);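 note: SH-SY5Y cells given compound then 100 nM thapsigargin to empty ER calcium; series mostly up to about 76 µM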
Outline: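 SH-SY5Y cells stably expressing constitutively secreted GLuc (no SERCaMP tag) were pre-incubated 5 h, treated with compound for 19 h, then 100 nM thapsigargin for 4 h at 37C; medium GLuc read by coelenterazine luminescence.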

[12] = Confirmatory qHTS for small molecule stabilizers of the endoplasmic reticulum resident proteome: Secreted ER Calcium Modulated Protein (SERCaMP) assay (AID 1508628); note: potency is the fitted concentration of half-maximal effect; nearly all actives have a fitted effect of over 40% in size
Outline: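 We seeded SH-SY5Y-GLuc-SERCaMP cells, added compounds (three concentrations in the primary run, eleven up to 76.6 uM in confirmation), incubated 16 h, depleted ER calcium with thapsigargin, and read luciferase 4 h later.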

Chain of Cytochrome P450 3A4 (Homo sapiens) (P08684 whole entry, looked up): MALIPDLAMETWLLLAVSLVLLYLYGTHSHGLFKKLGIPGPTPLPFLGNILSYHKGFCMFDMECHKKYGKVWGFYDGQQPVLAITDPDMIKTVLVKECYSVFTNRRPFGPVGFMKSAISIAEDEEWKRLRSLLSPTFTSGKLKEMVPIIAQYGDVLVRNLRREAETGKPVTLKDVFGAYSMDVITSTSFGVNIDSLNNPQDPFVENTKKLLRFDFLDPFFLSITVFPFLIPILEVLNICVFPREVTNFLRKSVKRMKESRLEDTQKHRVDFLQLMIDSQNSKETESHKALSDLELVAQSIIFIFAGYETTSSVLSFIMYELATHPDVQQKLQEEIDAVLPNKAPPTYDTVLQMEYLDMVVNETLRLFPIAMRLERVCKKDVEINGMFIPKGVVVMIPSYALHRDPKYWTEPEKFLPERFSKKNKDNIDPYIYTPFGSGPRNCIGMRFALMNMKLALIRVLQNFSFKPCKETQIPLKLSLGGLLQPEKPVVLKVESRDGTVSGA
Chain of Cytochrome P450 2D6 (Homo sapiens) (P10635 whole entry, looked up): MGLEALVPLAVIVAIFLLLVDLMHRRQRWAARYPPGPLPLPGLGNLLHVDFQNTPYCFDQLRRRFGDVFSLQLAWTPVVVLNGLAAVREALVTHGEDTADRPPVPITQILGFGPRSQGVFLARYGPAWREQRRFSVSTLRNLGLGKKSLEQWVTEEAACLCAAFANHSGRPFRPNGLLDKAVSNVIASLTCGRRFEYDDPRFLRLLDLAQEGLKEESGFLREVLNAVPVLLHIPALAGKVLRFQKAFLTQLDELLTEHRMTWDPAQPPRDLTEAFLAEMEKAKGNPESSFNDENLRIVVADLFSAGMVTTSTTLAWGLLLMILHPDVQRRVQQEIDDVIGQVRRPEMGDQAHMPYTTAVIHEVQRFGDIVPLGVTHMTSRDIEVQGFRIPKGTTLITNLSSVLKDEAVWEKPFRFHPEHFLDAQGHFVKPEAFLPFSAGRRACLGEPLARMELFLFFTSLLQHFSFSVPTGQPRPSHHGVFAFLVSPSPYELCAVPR
Chain of Calcium and integrin-binding protein 1 (Homo sapiens) (Q99828 whole entry, looked up): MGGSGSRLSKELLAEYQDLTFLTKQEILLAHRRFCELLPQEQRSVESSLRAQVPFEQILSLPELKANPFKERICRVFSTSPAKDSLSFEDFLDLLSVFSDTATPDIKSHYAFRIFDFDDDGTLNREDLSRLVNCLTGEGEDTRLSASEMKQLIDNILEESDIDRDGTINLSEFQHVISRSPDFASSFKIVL
Chain of Cytochrome P450 2C9 (Homo sapiens) (P11712 whole entry, looked up): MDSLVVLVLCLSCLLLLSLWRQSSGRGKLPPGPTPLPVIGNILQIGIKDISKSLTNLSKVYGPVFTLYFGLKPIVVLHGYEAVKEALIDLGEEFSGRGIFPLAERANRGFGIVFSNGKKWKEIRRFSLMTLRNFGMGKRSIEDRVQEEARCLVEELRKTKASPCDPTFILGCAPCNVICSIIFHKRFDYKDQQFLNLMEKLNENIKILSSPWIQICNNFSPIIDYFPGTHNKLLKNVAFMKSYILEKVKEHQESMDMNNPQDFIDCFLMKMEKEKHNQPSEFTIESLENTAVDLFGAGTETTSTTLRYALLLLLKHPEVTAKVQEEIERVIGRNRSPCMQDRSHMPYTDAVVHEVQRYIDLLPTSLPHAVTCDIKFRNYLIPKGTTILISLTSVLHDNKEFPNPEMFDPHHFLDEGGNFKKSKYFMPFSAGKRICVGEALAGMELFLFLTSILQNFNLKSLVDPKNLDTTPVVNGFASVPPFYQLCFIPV

Structure (SMILES)	outcome [1]	Potency [2]	max response [3] [%]	Potency [4]	Potency [5]	Potency [6]	Potency [7]	Potency [8]	Potency [9]	Potency [10]	Potency [11]	Potency [12]
CCOC(=O)N1CCC(Nc2ccc(Cl)cc2N)CC1	inactive	inactive	-17.4	7.76 µM (active)	8.71 µM (active)	13.3 µM (active)	11.9 µM (active)	–	–	–	–	–
COc1ccc([C@@H]2Sc3ccccc3NC(=O)[C@@H]2O)cc1	inactive	inactive	–	13.8 µM (active)	–	–	–	inactive	inactive	–	–	–
Nc1ncnc2nc[nH]c12	inactive	inactive	–	inactive	inactive	inactive	inactive	inactive	inactive	inactive	–	–
CC(Oc1c(Cl)cccc1Cl)C1=NCCN1 (configuration not stated)	inactive	inactive	–	8.71 µM (active)	–	–	–	inactive	inactive	–	–	–
CC1c2ccccc2CN1NC(=O)c1ccc(Cl)c(S(N)(=O)=O)c1 (configuration not stated)	inactive	inactive	–	inactive	inactive	inactive	inactive	inactive	inactive	inactive	–	–
COc1ccc2c(c1)c(CC(=O)OC/C=C(\C)CC/C=C(\C)CCC=C(C)C)c(C)n2C(=O)c1ccc(Cl)cc1	inactive	inactive	–	12.3 µM (active)	–	–	–	inactive	inactive	–	–	–
CC(C)C(=O)Nc1cccc(C2CN3CCSC3=N2)c1 (configuration not stated)	inactive	inactive	–	inactive	–	–	–	inactive	inactive	–	–	–
CN(C)CCOC(c1ccccc1)c1ccc(Br)cc1 (configuration not stated)	inactive	inactive	–	0.275 µM (active)	–	–	23.7 µM (active)	–	–	–	inactive	–
COc1cc2nc(Cl)nc(N)c2cc1OC	inactive	inactive	–	inactive	inactive	–	–	inactive	inactive	–	–	–
O=C(O)CNC(=O)CNC(=O)CNC(=O)CSC(=O)c1ccccc1	inactive	inactive	–	inactive	inactive	–	–	inactive	inactive	–	–	–
CC(CC(C#N)(c1ccccc1)C(C)C)N(C)C (configuration not stated)	inactive	inactive	–	8.71 µM (active)	inactive	inactive	–	inactive	inactive	–	–	–
CCC[C@H](N[C@@H](C)C(=O)N1[C@H](C(=O)O)C[C@@H]2CCCC[C@@H]21)C(=O)OCC	inactive	inactive	–	inactive	inactive	–	–	inactive	inactive	–	–	–
O=C(O)[C@@H](O)[C@H](O)[C@H](O)[C@@H](O)C(=O)O	inactive	inactive	–	inactive	inactive	inactive	inactive	inactive	inactive	inactive	–	–
CCOC(=O)CN1CCCC1=O	inactive	inactive	–	inactive	inactive	inactive	inactive	inactive	inactive	inactive	–	–
Cc1ccc(C(=O)Oc2ccc(C(O)CNC(C)(C)C)cc2OC(=O)c2ccc(C)cc2)cc1 (configuration not stated)	inactive	inactive	–	–	–	–	–	inactive	–	–	–	–
CC(C(O)c1ccccc1)N(C)CCOC(c1ccccc1)c1ccccc1 (configuration not stated)	inactive	inactive	-4.6	0.0309 µM (active)	13.8 µM (active)	16.3 µM (active)	16.3 µM (active)	–	–	–	–	31.6 µM (active)
OCCOCCN1CCN(C(c2ccccc2)c2ccc(Cl)cc2)CC1 (configuration not stated)	inactive	inactive	–	–	–	–	–	inactive	–	–	–	–
CN1CCC(=C2c3ccccc3CCc3cccnc32)CC1	inactive	inactive	12.6	–	–	inactive	–	–	inactive	–	–	–
CC(=O)OCC(=O)Nc1cc(C#N)cc(NC(=O)COC(C)=O)c1Cl	inactive	inactive	–	inactive	inactive	inactive	inactive	inactive	inactive	inactive	–	–
CC(C)CCCC(C)NCCC(C)C (configuration not stated)	inactive	inactive	–	0.55 µM (active)	inactive	inactive	inactive	inactive	inactive	–	–	–
CCOc1ccc(NS(=O)(=O)c2ccc(N)cc2)nn1	inactive	inactive	–	inactive	inactive	inactive	inactive	inactive	inactive	–	–	–
C/C=C(/C(=C/C)c1ccc(OC(C)=O)cc1)c1ccc(OC(C)=O)cc1	inactive	inactive	–	inactive	17.4 µM (active)	5.31 µM (active)	3.76 µM (active)	inactive	8.91 µM (active)	–	–	–
Cc1sccc1Br	inactive	inactive	–	inactive	inactive	inactive	inactive	inactive	inactive	–	–	–
CCN(CC)C(=O)C1CN2CCc3cc(OC)c(OC)cc3C2CC1OC(C)=O (configuration not stated)	inactive	inactive	–	inactive	inactive	inactive	inactive	inactive	inactive	–	–	–
Cc1cccc(C)c1NC(=O)c1ccc(N)cc1	inactive	inactive	–	inactive	inactive	inactive	inactive	inactive	inactive	–	–	–
CN1C(=O)CC(C)(c2ccccc2)C1=O (configuration not stated)	inactive	inactive	–	inactive	inactive	inactive	inactive	inactive	inactive	–	–	–
